Only some compounds are listed: those with a hit (about 3.8% of all), similar ones and a draw of the others.
ERb coact inh: blocks coactivator binding to human estrogen receptor beta; inhibition, % at 25.6 µM; TR-FRET ER-beta LBD / SRC1-Cy5 peptide binding; receptor agonist-loaded with 1 µM estradiol; Q92731; hit rate 1.3% among 86,000;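 active means compounds whose percent inhibition of the receptor-coactivator binding signal exceeds about 50% in the single-dose screen, limit read from the data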;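 further: 0% = receptor plus peptide wells without compound and 100% = peptide-only wells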
ERa coact pot: enhances coactivator binding to human estrogen receptor alpha | TR-FRET ERalpha-LBD/SRC-Cy5 coactivator binding, 2 h; 100 = basal binding, no effect | hit rate 1.3% among 86,000 | coactivator binding (% of control), % at 25.6 µM; in the data active means activity above about 200%;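 further: binding measured in presence of low estradiol as agonist stimulus; 0% = peptide alone without receptor and 100% = receptor with peptide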
Smad3 FoxH1 inh: Smad3 (human) transcription factor binding inhibition | hit rate 0.29% among 88,000 | TR-FRET Smad3/Dy647-FoxH1 peptide binding, europium anti-His | P84022 | inhibition, % at 25 µM;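 active means compounds that reduce the energy-transfer binding signal between the protein and its labelled peptide by more than half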;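 further: 0% = Smad3 plus labelled peptide maximal FRET and 100% = peptide-only background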
Target sequence (P84022 whole entry, looked up): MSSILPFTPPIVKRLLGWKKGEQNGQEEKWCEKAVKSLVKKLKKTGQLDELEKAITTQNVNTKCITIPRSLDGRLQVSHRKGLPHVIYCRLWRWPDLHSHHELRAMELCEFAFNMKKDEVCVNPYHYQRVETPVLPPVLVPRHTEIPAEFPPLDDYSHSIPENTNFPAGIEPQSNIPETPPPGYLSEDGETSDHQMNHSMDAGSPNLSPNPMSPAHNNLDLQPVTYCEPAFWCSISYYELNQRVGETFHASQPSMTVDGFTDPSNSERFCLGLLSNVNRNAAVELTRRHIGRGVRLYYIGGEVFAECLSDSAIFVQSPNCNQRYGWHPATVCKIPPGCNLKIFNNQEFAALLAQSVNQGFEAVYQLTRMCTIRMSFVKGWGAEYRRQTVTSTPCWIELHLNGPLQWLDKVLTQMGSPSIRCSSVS
Candida biofilm: kills Candida albicans biofilms; hit rate 0.14% among 85,000; inhibition, % at 6 µM; C. albicans biofilm + clotrimazole, Alamar Blue;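 active means inhibition above 20%; inactive means inhibition below 20%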;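 further: preformed 24 hr biofilms exposed to compound for 48 hr; 0% = biofilm without compound and 100% = blank killed by clotrimazole plus chlorhexidine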
ERa coact inh: ER-alpha (human) coactivator binding inhibition; P03372; TR-FRET ER-alpha LBD / SRC-1 peptide, estradiol-bound; inhibition, % at 25.6 µM; hit rate 1.7% among 86,000; in the data active means inhibition above about 50%;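 further: 0% = receptor plus peptide control and 100% = peptide only without receptor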
* marks the source's active call; other numbers are inactive results; [ ] = another dose, or the depositor's remark.

CCc1nnc(NC(=O)CSc2ncnc3c2oc2ccccc23)s1 was read as ERb coact inh 16, ERa coact pot 238*[fluorescence artefact?], Smad3 FoxH1 inh -10, Candida biofilm 2 and ERa coact inh -18.
For Cc1cc(NC(=O)CSc2nc(C3CC3)nc3sc(C)c(C)c23)no1 the results were ERb coact inh 11, ERa coact pot 174, Smad3 FoxH1 inh -3, Candida biofilm 2 and ERa coact inh -4.
Screening O=C(COC(=O)CN1C(=O)c2ccccc2C1=O)Nc1ncc(Cl)cc1Cl returned ERb coact inh 56*, ERa coact pot 54, Smad3 FoxH1 inh -1, Candida biofilm 7 and ERa coact inh 60*[fluorescence artefact?].
`Cc1cccc(NC(=O)C2NC(=O)CC2c2ccccc2)c1C` (centres undefined) gave ERb coact inh 0, ERa coact pot 103, Smad3 FoxH1 inh -8, Candida biofilm 1 and ERa coact inh 6.
For COc1nc(Nc2ccc(-c3nc4ccccc4o3)cc2)nc(N2CCOCC2)n1 the results were ERb coact inh -8, ERa coact pot 73, Smad3 FoxH1 inh -8, Candida biofilm -1 and ERa coact inh 62*[fluorescence artefact?].
`COc1ccc(Cn2c(-c3ccco3)nc3oc4cc(OC)ccc4c(=O)c3c2=O)cc1` gave ERb coact inh 54*[fluorescence artefact?], ERa coact pot 571*[fluorescence artefact?], Smad3 FoxH1 inh -84, Candida biofilm 5 and ERa coact inh 50.
`c1cc(-c2nc3cc(Cc4ccc5oc(-c6ccncc6)nc5c4)ccc3o2)ccn1` gave ERb coact inh 22, ERa coact pot 221*[fluorescence artefact?], Smad3 FoxH1 inh 7, Candida biofilm 3 and ERa coact inh 9.
COc1ccc([C@@H](Nc2ncccn2)c2cc3c(cc2O)OCO3)cc1 was read as Smad3 FoxH1 inh 9.
Cc1ccc(S(=O)(=O)C2(C(=O)NC3CCCC3)CC2)cc1 was read as ERb coact inh 13, ERa coact pot 108, Smad3 FoxH1 inh 1, Candida biofilm 4 and ERa coact inh 1.
For Cc1cc2oc(C(=O)N(Cc3ccccc3)C3CCS(=O)(=O)C3)cc(=O)c2cc1Cl (centres undefined) the results were ERb coact inh -2, ERa coact pot 94, Smad3 FoxH1 inh 14, Candida biofilm 9 and ERa coact inh 5.
`CCOCC(=O)Nc1nc2ccc(OC)cc2s1` gave ERb coact inh -8, ERa coact pot 117, Smad3 FoxH1 inh 5, Candida biofilm -2 and ERa coact inh -13.
CCc1nnc(NC(=O)CSc2nnc(-c3ccccc3NC(=O)c3ccccc3)o2)s1 was read as ERb coact inh 31, ERa coact pot 285*[fluorescence artefact?], Smad3 FoxH1 inh 35, Candida biofilm 10 and ERa coact inh 22.
Screening Cc1ccc(-c2cc(C(=O)Nc3cc(C)ccc3C)[nH]n2)c(O)c1 returned ERb coact inh 8, ERa coact pot 122, Smad3 FoxH1 inh -8, Candida biofilm 4 and ERa coact inh 22.
O=C(Cc1sc(-c2ccccc2Cl)nc1-c1ccccc1)Nc1ccccc1 was read as ERb coact inh -4, ERa coact pot 235*[fluorescence artefact?], Smad3 FoxH1 inh -72, Candida biofilm 4 and ERa coact inh 9.
`CCN(CC)c1ccc(NC(=O)c2cnc3ccccn3c2=O)c(C)c1` gave ERb coact inh -1, ERa coact pot 629*[fluorescence artefact?], Smad3 FoxH1 inh -1, Candida biofilm -3 and ERa coact inh -41.
C/C=C/COC(=O)c1[nH]c2c(c1C)C(=O)CC(c1ccco1)C2 (centres undefined) was read as ERb coact inh 55*, ERa coact pot 81, Smad3 FoxH1 inh -3, Candida biofilm 7 and ERa coact inh 59*.
`OCCNc1ncnc2nc[nH]c12` gave Smad3 FoxH1 inh 13.
Screening CCOC(=O)C1=C(C)NC(=O)NC1c1ccc(OC(=O)c2ccco2)cc1 (centres undefined) returned ERb coact inh -3, ERa coact pot 108, Smad3 FoxH1 inh 7, Candida biofilm 6 and ERa coact inh -4.
O=C(O)c1cc(-c2ccc(-c3ccccc3)cc2)nc2cc3ccccc3cc12 was read as Smad3 FoxH1 inh 10.
For c1csc(-c2csc(-c3cccs3)n2)c1 the results were ERb coact inh -3, ERa coact pot 143, Smad3 FoxH1 inh 9, Candida biofilm 2 and ERa coact inh -6.
`C=C(C)COc1ccc(-c2nc(N)nc(C)c2Oc2ccccc2OC)c(O)c1` gave ERb coact inh 59*[fluorescence artefact?], ERa coact pot 286*[fluorescence artefact?], Smad3 FoxH1 inh 13, Candida biofilm 6 and ERa coact inh 29.
`C[C@@H](NC(=O)C1(N)CCCC1)C(=O)O` gave Smad3 FoxH1 inh -7.
Screening CCC(C)(C)n1nnnc1C(c1cc2cc(OC)ccc2[nH]c1=O)N1CCc2ccccc21 (centres undefined) returned ERb coact inh 3, ERa coact pot 94, Smad3 FoxH1 inh 5, Candida biofilm 6 and ERa coact inh -1.
`O=C(NCc1ccco1)c1nn2c(C(F)(F)F)cc(-c3cccs3)nc2c1Br` gave ERb coact inh 44, ERa coact pot 157, Smad3 FoxH1 inh 0, Candida biofilm -1 and ERa coact inh 59*.
COc1cc(CCC(=O)OCC(=O)Nc2ncc(Cl)cc2Cl)cc(OC)c1OC was read as ERb coact inh 59*, ERa coact pot 22, Smad3 FoxH1 inh 7, Candida biofilm -2 and ERa coact inh 56*[fluorescence artefact?].
CCn1cc(C(=O)Nc2ccccc2C(=O)OC)c(=O)c2ccc(C)nc21 was read as ERb coact inh -3, ERa coact pot 99, Smad3 FoxH1 inh 1, Candida biofilm 8 and ERa coact inh -9.
For Cc1cc2c(C)c(C)c(=O)[nH]c2cc1N the results were ERb coact inh 44, ERa coact pot 16, Smad3 FoxH1 inh 0, Candida biofilm 11 and ERa coact inh 69*[fluorescence artefact?].
For CCc1ccc2[nH]c(=O)c(CN(Cc3ccc4c(c3)OCO4)C(=O)c3ccco3)cc2c1 the results were ERb coact inh 41, ERa coact pot 74, Smad3 FoxH1 inh -3, Candida biofilm 4 and ERa coact inh 74*.
Screening COc1ccc(-n2c(SCC(=O)Nc3sc4c(c3C#N)CCCC4)nnc2-c2ccccc2OC)cc1 returned ERb coact inh -6, ERa coact pot 101, Smad3 FoxH1 inh 2, Candida biofilm 10 and ERa coact inh -2.
`Cn1c(SCC(=O)c2ccc3c(c2)OCCO3)nnc1C1CC1` gave ERb coact inh -6, ERa coact pot 89, Smad3 FoxH1 inh 3, Candida biofilm -3 and ERa coact inh 25.
For COC(=O)c1ccccc1NC(=O)c1sc(=S)n(C)c1N the results were ERb coact inh 38, ERa coact pot 19, Smad3 FoxH1 inh 5, Candida biofilm 4 and ERa coact inh 70*[fluorescence artefact?].
COc1ccc(/C=N/N2C(=O)CSC2=S)cc1 was read as ERb coact inh 1, ERa coact pot 102, Smad3 FoxH1 inh 2, Candida biofilm 4 and ERa coact inh -7.
For COc1ccc(C(=O)NCC(c2cccnc2)N2CCN(c3ccccc3)CC2)cc1OC (centres undefined) the results were ERb coact inh -8, ERa coact pot 117, Smad3 FoxH1 inh 3, Candida biofilm 4 and ERa coact inh -3.
`COc1ccccc1NC(=O)c1cccc(NC(=O)c2ccco2)c1` gave ERb coact inh -10, ERa coact pot 112, Smad3 FoxH1 inh -4, Candida biofilm 8 and ERa coact inh 7.
`CC(=O)c1ccc(NC(=O)c2ccc3nc(-c4ccco4)c(-c4ccco4)nc3c2)cc1` gave ERb coact inh 95*[fluorescence artefact?], ERa coact pot 29, Smad3 FoxH1 inh -4, Candida biofilm 4 and ERa coact inh 92*[fluorescence artefact?].
`Cc1cc(C)cc(OC(=O)CCN2C(=O)c3ccccc3C2=O)c1` gave ERb coact inh -3, ERa coact pot 100, Smad3 FoxH1 inh 17, Candida biofilm 7 and ERa coact inh 1.
